Compound activity deposited in PubChem by several laboratories.
Mdm2-MdmX inh: inhibitors of human Mdm2-MdmX association, primary screen, cell-based, luminescence, split luciferase, SaOS-2, uHTS. inhibition, % at 8 µM. 3% of 330,000 active. SaOS-2 split-luciferase Mdm2/MdmX complementation. AID 485346, 2010;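 active = inhibition of at least 50% at 8 µM in the primary screen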
Jurkat NFkB inh: inhibitors of induced NF-kB luciferase reporter, primary screen, TCR NF-kB activation inhibitor project, cell-based, luminescence, uHTS; 0.53% of 330,000 active; AID 435003, 2010; Jurkat, PMA/ionomycin-induced NF-kB luciferase reporter; inhibition, % at 4 µM; in the data active = inhibition above about 50%
Beta cell apopt: inhibitors of cytokine-induced beta cell apoptosis, primary screen, luminescence; INS-1E cytokine-induced death, ATP luminescence, 48 h; percent of positive-control rescue, neutral wells zero; protection from apoptosis, % (concentration not given with the values); 0.8% of 300,000 active; AID 435005, 2010;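 active = Every replicate reaches about 75%, or at least half do and their mean reaches it too, limit read from the data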;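 also: 0% = cytokine-treated negative control wells and 100% = positive control rescue; higher means more ATP so stronger rescue from cytokine killing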
CSC inhib: cancer stem cell viability inhibitors, primary screen, luminescence; cancer stem cell-like cells viability; inhibition, % at 7.5 µM; 1.1% of 300,000 active; AID 2717, 2010; in the data active = inhibition above about 75%; tested in HMLE shEcad cells
Gli-Sufu block: Gli-Sufu pathway antagonists, primary screen, luciferase luminescence, Sufu-KO-LIGHT cells, uHTS; inhibition, % at 5 µM; 0.74% of 340,000 active; Sufu-KO-LIGHT fibroblasts, Gli luciferase reporter luminescence;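 active = inhibition above about 55%, limit read from the data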;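 also: 0% = DMSO-treated cells and 100% = wells with medium but no cells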
697 NFkB inh: inhibitors of PMA/ionomycin-induced NF-kB reporter, 697 cells, primary screen, B-cell NF-kB inhibitor project, cell-based, luminescence, uHTS; 697 B-cell NF-kB luciferase reporter, 16 h; inhibition, % at 4 µM; 0.33% of 330,000 active; AID 435022, 2010; in the data active = inhibition above about 35%
Mdm2 MdmX conf: Mdm2-MdmX complex disruptors, retested hits, confirmation, luminescence, single concentration; shares compounds with Mdm2-MdmX inh; Mdm2-MdmX binding, luminescent assay; inhibition, % at 8 µM; 55% of 10,000 active; in the data active = inhibition above about 40%
Full FLuc ctr: full-length luciferase signal inhibition, confirmation, counter-screen for Mdm2/MdmX interaction inhibitor project, cell-based, single concentration, SaOS-2. 77% of 6,200 active. shares compounds with Mdm2-MdmX inh. SaOS-2 full-length luciferase counterscreen, luminescence. inhibition, % at 8 µM;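 active = mean inhibition at 8 µM reaching about 37%, which flags the compound as non-specific, limit read from the data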;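 also: p53-null SaOS-2 cells with luciferase driven by a doxycycline-inducible promoter; compound on cells about two nights before reading with doxycycline added after day one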
Numbers without * were called inactive; . = not tested or not shown. Only some compounds are listed: those with a hit (about 4.5% of all), similar ones and a draw of the others.

SMILES	Mdm2-MdmX inh	Jurkat NFkB inh	Beta cell apopt	CSC inhib	Gli-Sufu block	697 NFkB inh	Mdm2 MdmX conf	Full FLuc ctr
O=C(CN1C(=O)/C(=C/c2cccc(Br)c2)SC1=S)N1CCCC1	62.1*	4.1	-21.0	49.3	6.1	2.9	75.5*	62.7*
C[C@@H](NC(=O)[C@@H]1Cc2ccccc2CN1C(=O)OC(C)(C)C)C(=O)NCc1ccco1	3.8	-13.9	3.7	-7.7	-22.8	-23.7	.	.
COc1ccc2cc(C(N)=O)c(=Nc3ccc(C)cc3)oc2c1	54.0*	-2.8	-2.5	0.4	-15.2	-37.6	46.4*	35.2
CCOC(=O)N1CCC(NC(=O)c2ccc3c(c2)N=C(CC)c2cc(C)ccc2S3)CC1	60.6*	43.3	16.6	53.6	19.2	-39.2	68.8*	51.5*
Cc1ccc(-c2nc3c(c(=O)[nH]c(=O)n3Cc3ccccc3)n2C)s1	62.3*	0.1	-0.4	-16.2	.	5.4	5.8	.
CC1CCN(CC2C(=O)O[C@@H]3C[C@@]4(C)CCC[C@H](C)C4=C[C@H]23)CC(C)(C)C1 (stereo partly drawn)	64.6*	19.7	-31.3	49.6	-13.6	24.2	42.6*	43.7*
O=C(N/N=C/c1ccsc1)c1cc(-c2cccs2)nc2ccccc12	23.5	16.3	7.5	54.4	-7.0	-37.6	.	.
COc1ccccc1-c1cc(C(=O)N/N=C/c2sccc2C)c2ccccc2n1	46.1	15.5	17.7	-17.2	0.5	9.9	.	.
COc1cc(/C=C2\SC(N)=NC2=O)cc(OC)c1	50.8*	-2.7	-12.3	1.5	-4.1	-8.7	24.9	.
O=C(COc1ccc(C(=O)c2ccc(F)cc2)cc1)NCc1ccc(F)cc1	39.9	44.3	1.1	50.9	-0.6	-13.9	.	.
Cc1ccc(NC(=O)C[n+]2cc(-c3ccc(C)cc3)n3c2CCC3)cc1	-14.0	9.3	6.0	14.0	6.7	6.5	.	.
COc1ccc2cc3c(N)nn(C(=O)c4cccc(F)c4)c3nc2c1	71.3*	23.8	-20.1	-21.9	-17.4	3.8	81.4*	43.4*
CC1CCN(C(=O)c2ccc(S(=O)(=O)Cc3cccc(F)c3)c([N+](=O)[O-])c2)CC1	55.8*	19.4	.	.	11.1	11.6	49.5*	71.7*
CN(C)C(CNC(=O)CNC(=O)c1ccc2ccccc2c1)c1ccccc1 (stereo not drawn)	34.7	-4.6	-7.3	9.4	-16.8	12.9	.	.
CCC(C)NC(=O)c1ccc(NC(=O)C2=C(C)OCCS2)cc1 (stereo not drawn)	-0.3	-11.0	1.2	-5.1	-1.5	6.6	.	.
Cc1nn(-c2ccccc2)c(C)c1/C=N/Nc1nc2ccccc2[nH]1	-154.5	-147.9	36.3	39.9	-72.9	-187.0	.	.
CCCCNC(=O)c1sc(=S)n2c1[nH]c(=O)c1ccccc12	24.4	-143.2	4.3	26.5	-0.3	-145.2	.	.
Cc1cc(OCC(=O)Nc2ccc(N3CCN(C)CC3)cc2)ccc1Cl	-5.1	-57.8	3.9	38.9	1.0	-17.0	.	.
N#Cc1nc(-c2ccc(OCc3ccc(Cl)cc3)cc2)oc1N1CCOCC1	55.3*	-12.0	14.4	8.2	-14.0	19.2	22.2	.
Cc1cccc(/C=C/C(=O)c2cc(Br)ccc(=O)c2O)c1	54.4*	6.6	38.0	102.9*	-0.2	-6.2	36.4	73.0*
COc1ccccc1NC(=O)CCN1C(=O)/C(=C\c2cc(OC)c(OC)c(OC)c2)SC1=S	51.8*	13.2	-0.6	5.5	0.8	-18.7	-2.4	.
COCCNC(=O)Cc1c(C)c2c(cc(C)c3c(C(C)(C)C)coc32)oc1=O	66.8*	9.2	28.9	69.1	-5.9	-42.5	44.5*	64.1*
